Structures can show the parent of a compound that is named as a salt.
Test system: MDA-MB-468
Assay: phospho-S6 immunofluorescence (DAPI-normalised), per-plate z-score; higher = higher phospho-S6 signal (less pathway suppression)
Settings: co-treatment: GDC0941 450 nM; 24 h
Experimental: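 GPCR-targeted compound library (MedChemExpress HY-L006) tested on MDA-MB-468 PTEN-null TNBC cells in 384-well plates at 0.1, 1 or 10 uM, combined with vehicle, GDC0941 450 nM or lapatinib 1 uM, for 24 h. Phospho-S6 (S240/244) immunofluorescence normalised to DAPI and expressed as a per-plate z-score; values are the mean of biological triplicates.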

Row | Compound | phospho-S6 immunofluorescence (z-score)
1 | CCOC(=O)O[C@]1(C(=O)OCCl)CC[C@H]2[C@@H]3CCC4=CC(=O)C=C[C@]4(C)[C@H]3[C@@H](O)C[C@@]21C [Loteprednol Etabonate] (compound 10 µM) | -0.86
2 | CC#C[C@]1(O)CC[C@H]2[C@@H]3CCC4=CC(=O)CCC4=C3[C@@H](c3ccc(N(C)C)cc3)C[C@@]21C [Mifepristone] (compound 10 µM) | -2.47
3 | NC(=O)[C@@H]1CCCC[C@@H]1C(=O)Nc1ccc(Cl)c(Cl)c1 (compound 10 µM) | 0.33
4 | O=C(CN1C(=O)C2(CCCC2)NC[C@H]1c1cc(F)cc(F)c1)Nc1ccc2c(c1)C[C@@]1(C2)C(=O)Nc2ncccc21 [MK-3207 (Hydrochloride)] (compound 10 µM) | -0.51
5 | OCc1ccc(-c2nn(Cc3ccccc3)c3ccccc23)o1 [Lificiguat] (compound 10 µM) | 3.23
6 | CN1CCN(CC(=O)N2c3ccccc3C(=O)Nc3cccnc32)CC1 [Pirenzepine (dihydrochloride)] (compound 10 µM) | 1.51
7 | CCN(Cc1ccncc1)C(=O)C(CO)c1ccccc1 (configuration not stated) [Tropicamide] (compound 10 µM) | 0.17
8 | O=C(c1ccc(F)cc1)N1CCC[C@H](c2nc(-c3ccc(F)cc3)no2)C1 (compound 10 µM) | -2.64
9 | O=C(Nc1cccc2c(=O)cc(-c3nnn[nH]3)oc12)c1ccc(OCCCCc2ccccc2)cc1 [Pranlukast (hemihydrate)] (compound 10 µM) | 1.61
10 | CC(C(=O)Nc1cc(C#N)ccc1CCCC(=O)O)c1ccc(F)c2ccccc12 (configuration not stated) (compound 10 µM) | -3.03

Same assay, conditions: co-treatment: lapatinib 1 uM; 24 h

Row | Compound | phospho-S6 immunofluorescence (z-score)
11 | COc1cc2c(cc1OC)-c1cc3ccc4c(c3c[n+]1CC2)OCO4 [Epiberberine (chloride)] (compound 10 µM) | 0.22
12 | CCOc1cc(N)c(Cl)cc1C(=O)NCC1CN(Cc2ccc(F)cc2)CCO1 (configuration not stated) [Mosapride (citrate)] (compound 10 µM) | 0.46
13 | CCNC(=O)[C@@H]1CCCN1C(=O)[C@H](CCCNC(=N)N)NC(=O)[C@H](CC(C)C)NC(=O)[C@@H](CC(C)C)NC(=O)[C@H](Cc1ccc(O)cc1)NC(=O)[C@H](CO)NC(=O)[C@H](Cc1c[nH]c2ccccc12)NC(=O)[C@H](Cc1c[nH]cn1)NC(=O)[C@@H]1CCC(=O)N1 [Leuprolide (Acetate)] (compound 10 µM) | -0.17
14 | NC(=O)NC1NC(=O)NC1=O (configuration not stated) [Allantoin] (compound 10 µM) | 0.13
15 | CCN(CC)CCNC(=O)c1cc(Cl)c(N)cc1OC [Metoclopramide] (compound 10 µM) | 0.63
16 | CN(C)CCOC(C)(c1ccccc1)c1ccc(Cl)cc1 (configuration not stated) [Chlorphenoxamine] (compound 10 µM) | -7.36
17 | C[C@H](N)[C@H](O)c1cccc(O)c1 [Metaraminol (tartrate)] (compound 10 µM) | 0.89
18 | O=c1ccc2ccc(OCCCCN3CCN(c4cccc5sccc45)CC3)cc2[nH]1 [Brexpiprazole] (compound 10 µM) | -6.92
19 | N=C(N)NCCCCN [Agmatine (sulfate)] (compound 10 µM) | -0.16
20 | NC(N)=Nc1nc(CSCC/C(N)=N/S(N)(=O)=O)cs1 [Famotidine] (compound 10 µM) | -0.34
21 | CN(C)CCOC(c1ccccc1)c1ccccc1 [Diphenhydramine (hydrochloride)] (compound 10 µM) | -0.09
22 | O=C(O)CC1CCC2(CC1)CCN(c1cc(OC(F)(F)F)ccc1Cl)CC2 (compound 10 µM) | 0.11
23 | CCCCC[C@H](O)/C=C/[C@H]1[C@H](O)CC(=O)[C@@H]1CCCCCCC(=O)O [Prostaglandin E1] (compound 10 µM) | 1.48
24 | CN1N=C2CCN(C(=O)[C@@H](COCc3ccccc3)NC(=O)C(C)(C)N)C[C@@]2(Cc2ccccc2)C1=O [Capromorelin (Tartrate)] (compound 10 µM) | -0.67
25 | C[C@](N)(Cc1ccc(O)c(O)c1)C(=O)O (compound 10 µM) | 0.11
26 | CCc1nc2c(C)nc(C)cc2n1-c1ccc(CCNC(=O)NS(=O)(=O)c2ccc(C)cc2)cc1 [Grapiprant] (compound 10 µM) | -0.15
27 | Cc1cc(C(C)(C)C)cc(C)c1CC1=NCCN1 [Xylometazoline (hydrochloride)] (compound 10 µM) | -0.12
28 | COc1ccccc1Oc1c(NS(=O)(=O)c2ccc(C(C)(C)C)cc2)nc(-c2ncccn2)nc1OCCO [Bosentan] (compound 10 µM) | 0.78
29 | COc1ccc(CCN2CCN(CCCc3ccccc3)CC2)cc1OC [SA4503 (dihydrochloride)] (compound 10 µM) | -0.13

Row | Compound | phospho-S6 immunofluorescence (z-score)
30 | CCN(CC)CCCC(C)Nc1nc(C)cc(Nc2ccc3nc(C)cc(N)c3c2)n1 (configuration not stated) (compound 10 µM) | 1.82
31 | COCCCN1CCC(NC(=O)c2cc(Cl)c(N)c3c2OCC3)CC1 [Prucalopride] (compound 10 µM) | 0
32 | O=C1CCC(c2ccccc2)(C2CCN(Cc3ccccc3)CC2)C(=O)N1 (configuration not stated) [Benzetimide (hydrochloride)] (compound 10 µM) | -0.15
33 | c1ccc(NCc2ccc(CNc3ccccn3)cc2)nc1 (compound 10 µM) | -0.48
34 | Cc1nc2n(c(=O)c1CCN1CCC(c3noc4cc(F)ccc34)CC1)CCCC2O (configuration not stated) [Paliperidone] (compound 10 µM) | 0.36
35 | CC(C)OC(=O)N1CCC(Oc2ncnc3c2cnn3-c2ccc(S(C)(=O)=O)cc2F)CC1 (compound 10 µM) | -0.15
36 | CC(NCCc1ccc(O)cc1)C(O)c1ccc(O)cc1 (configuration not stated) [Ritodrine (hydrochloride)] (compound 10 µM) | 1.26
37 | Cc1ccc(C(=O)Nc2ccc(S(=O)(=O)O)c3cc(S(=O)(=O)O)cc(S(=O)(=O)O)c23)cc1NC(=O)c1cccc(NC(=O)Nc2cccc(C(=O)Nc3cc(C(=O)Nc4ccc(S(=O)(=O)O)c5cc(S(=O)(=O)O)cc(S(=O)(=O)O)c45)ccc3C)c2)c1 [Suramin (sodium salt)] (compound 10 µM) | 1.39
38 | CCOC(=O)O[C@]1(C(=O)OCCl)CC[C@H]2[C@@H]3CCC4=CC(=O)C=C[C@]4(C)[C@H]3[C@@H](O)C[C@@]21C [Loteprednol Etabonate] (compound 10 µM) | 0.31
39 | CC#C[C@]1(O)CC[C@H]2[C@@H]3CCC4=CC(=O)CCC4=C3[C@@H](c3ccc(N(C)C)cc3)C[C@@]21C [Mifepristone] (compound 10 µM) | 1.14
40 | NC(=O)[C@@H]1CCCC[C@@H]1C(=O)Nc1ccc(Cl)c(Cl)c1 (compound 10 µM) | -0.14
41 | O=C(CN1C(=O)C2(CCCC2)NC[C@H]1c1cc(F)cc(F)c1)Nc1ccc2c(c1)C[C@@]1(C2)C(=O)Nc2ncccc21 [MK-3207 (Hydrochloride)] (compound 10 µM) | -0.06
42 | OCc1ccc(-c2nn(Cc3ccccc3)c3ccccc23)o1 [Lificiguat] (compound 10 µM) | 2.82
43 | CN1CCN(CC(=O)N2c3ccccc3C(=O)Nc3cccnc32)CC1 [Pirenzepine (dihydrochloride)] (compound 10 µM) | 1.09
44 | CCN(Cc1ccncc1)C(=O)C(CO)c1ccccc1 (configuration not stated) [Tropicamide] (compound 10 µM) | 1.42
45 | O=C(c1ccc(F)cc1)N1CCC[C@H](c2nc(-c3ccc(F)cc3)no2)C1 (compound 10 µM) | -3.29
46 | O=C(Nc1cccc2c(=O)cc(-c3nnn[nH]3)oc12)c1ccc(OCCCCc2ccccc2)cc1 [Pranlukast (hemihydrate)] (compound 10 µM) | 1.07
47 | CC(C(=O)Nc1cc(C#N)ccc1CCCC(=O)O)c1ccc(F)c2ccccc12 (configuration not stated) (compound 10 µM) | -2.8

Source: the supplement of paper PMC7411640
